Inconclusive results are not listed. A number with no mark means an inactive call. Active and inactive are the calls of the source. The call rests on the fitted dose curve; in most records, active means well fitted activation curve with a large enough effect in the signal ratio, with a control signal flat; inconclusive means small, poorly fitted or top-dose-only effect, or a change in a side signal; inactive means flat fitted curve, though single readings scatter; the % refers to the signal ratio.
target: Thyrotropin receptor (Homo sapiens) (UniProt P16473); assay: Secondary Concentration-Response Assay for Agonists of the Thyroid Stimulating Hormone Receptor: HTRF Activity Detection; conditions: HEK293-TSHR cells, cAMP HTRF ratio, 30 min; series mostly up to 91.7 µM;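 further: HEK 293 cells stably expressing human TSHR with RO 20-1724 phosphodiesterase inhibitor; % of control where 0% means no effect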
Sequence (P16473 whole entry, looked up): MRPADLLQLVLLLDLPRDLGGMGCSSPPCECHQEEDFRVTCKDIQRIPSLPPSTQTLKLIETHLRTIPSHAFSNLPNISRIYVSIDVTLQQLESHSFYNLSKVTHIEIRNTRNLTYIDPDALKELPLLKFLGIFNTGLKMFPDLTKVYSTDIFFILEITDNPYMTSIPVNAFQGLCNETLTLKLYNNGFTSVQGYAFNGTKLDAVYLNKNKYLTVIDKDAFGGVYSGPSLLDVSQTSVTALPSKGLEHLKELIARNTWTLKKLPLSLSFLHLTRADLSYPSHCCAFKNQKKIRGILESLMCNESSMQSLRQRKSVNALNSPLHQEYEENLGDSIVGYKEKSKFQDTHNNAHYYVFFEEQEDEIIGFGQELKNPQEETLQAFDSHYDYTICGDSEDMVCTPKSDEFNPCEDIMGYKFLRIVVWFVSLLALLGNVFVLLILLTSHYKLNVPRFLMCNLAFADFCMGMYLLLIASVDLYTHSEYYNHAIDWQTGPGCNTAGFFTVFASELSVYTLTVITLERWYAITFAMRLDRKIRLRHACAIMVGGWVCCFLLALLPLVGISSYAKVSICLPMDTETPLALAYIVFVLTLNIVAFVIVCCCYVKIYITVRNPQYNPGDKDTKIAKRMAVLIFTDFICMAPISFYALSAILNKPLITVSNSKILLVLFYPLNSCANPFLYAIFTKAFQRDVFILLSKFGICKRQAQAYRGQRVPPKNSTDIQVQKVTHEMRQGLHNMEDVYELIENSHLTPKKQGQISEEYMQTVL
Excerpt: NIH Chemical Genomics Center [NCGC]
NIH Molecular Libraries Screening Centers Network [MLSCN]
PI Name: Dr. Marvin Gershengorn, NIH
Confirmation of Thyroid Stimulating Hormone Receptor Agonists
TSH is an alpha/beta heterodimeric glycoprotein hormone secreted from the anterior pituitary gland which belongs to the glycoprotein hormone family. The actions of TSH are mediated by a seven-transmembrane receptor, which upon TSH binding couples preferentially to the G-alpha (s) protein (Gs), resulting in activation of adenylate cyclase and increase in cyclic adenosine 3', 5' monophosphate (cAMP). The TSH receptor (THSR) is mainly expressed in thyroid follicular cells and regulates their growth and function. Recombinant TSH is used to activate TSHR in patients with thyroid cancer receiving thyroid hormone suppression therapy and to screen for residual tumor after surgery, but it is expensive and must be administered intramuscularly. An orally active small molecule TSHR agonist would serve as an invaluable research tool for studying TSHR pharmacology and physiology, and would have multiple advantages in therapeutic settings. However, no selective small molecule agonist of the TSH receptor exists, and no small molecule screen for TSHR agonists has ever been reported.
A confirmatory assay of putative TSHR agonists was conducted on a different TSHR transfected HEK 293 cell line, using an orthogonal detection technology to measure cAMP stimulation: antibody-based Homogeneous Time Resolved Fluorescence (HTRF).
NCGC Assay Protocol Summary:
Homogeneous Time Resolved Fluorescence (HTRF) cAMP Assay. HEK 293 cells stably transfected with a vector containing the TSHR and maintained under hygromycin selection were obtained from the laboratory of Dr. Marvin Gershengorn. […] Plates were measured using the Envision plate reader (PerkinElmer, Boston, MA) with excitation at 330 nm and emissions of 615 nm and 660 nm.
Keywords: Thyroid-stimulating hormone TSH, TSHR, TSHR agonist, quantitative high throughput screening, qHTS, HTS, probe identification, CNG, cAMP, cyclic nucleotide gated ion channel PubChem

SMILES | outcome | activation
C=CCN1C(=O)C2(C(C(=O)OC)=C(N)Oc3c2c(=O)oc2ccccc32)c2ccccc21 (stereo not drawn) | inactive | 
O=c1[nH]c(=O)n(Cc2ccco2)c(O)c1C=NC1CC1 |  | -0.432% [at 0.00035 µM]
CCOC(=O)C1=C(N)Oc2c(c(=O)oc3ccccc23)C12C(=O)N(C)c1ccccc12 (stereo not drawn) | inactive | 
